Screening results: PubChem BioAssay, National Center for Advancing Translational Sciences (NCATS)
The sample as a whole holds a higher share of hits than the screen did.
Pf Dd2 growth = inhibitors of Plasmodium falciparum Dd2 growth. P. falciparum Dd2 growth, SYBR Green, 72 h. Potency, µM (titrated, usually from 28.9 µM), for inactives: top-dose activity, negative = inhibition, actives largely listed as inhibitors. hit rate 4.3% among 120,000. AID 1347417; active = well fitted inhibition curve with a large enough effect;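 note: plate controls were DMSO vehicle for no effect and reference drug for full effect; nearly all actives have a fitted effect of over 65% in size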
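Infected erythrocytes (Dd2, 0.3% parasitemia, 2.5% hematocrit final) are added to compound in RPMI-1640/Albumax II medium, grown 72 h at 37C in low oxygen, then lysed with saponin/Triton-X containing SYBR Green and read by fluorescence.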
* hit, by the source's call; [ ] = remark or other dose. Potency is the fitted concentration of half-maximal effect.

Results for COc1ccc(NC(=O)c2cc3sc(C)c(CN4CCCCC4)c3[nH]2)cc1OC ?
Pf Dd2 growth: 2.2µM*

How did Cc1ccc(NC(=O)N2C[C@@H](F)C[C@H]2C(=O)N2CCc3ccccc3C2)cc1C do in these assays?
Pf Dd2 growth: -20%

How did C#CCN(CC=C)Cc1cnc(S(=O)(=O)CC)n1CCCc1ccccc1 do in these assays?
Pf Dd2 growth: inactive

Results for COc1cccc(C(=O)N2CCOc3ccc(CN4CCCCC4)cc3C2)c1 ?
Pf Dd2 growth: inactive

Results for O=C(c1ccc(CN2C(=O)NC3(CCS(=O)(=O)CC3)C2=O)cc1)N1CCSCC1 ?
Pf Dd2 growth: -2%

How did O=S(=O)(NC[C@H]1O[C@@H](CO)[C@@H](O)[C@H]1N1CCN(c2ccccc2)CC1)c1ccc(F)cc1 do in these assays?
Pf Dd2 growth: -25%

What do the screens show for `COc1cc(OC)c(N(C)C(=O)CSc2c3c(nc4ccc(Cl)cc24)CCCC3)cc1Cl`?
Pf Dd2 growth: 11µM*

What do the screens show for `CCOc1ccc(-c2nnc3n2CCCC3)cc1OCC`?
Pf Dd2 growth: 18%

What do the screens show for `CCOCCn1c(=O)n(CCN2C[C@H]3CC[C@H]2C3)c2cc(C(=O)O)cnc21`?
Pf Dd2 growth: 3%

How did Cc1ccc(-c2nc(C3CC(=O)N(C4CCCCC4)C3)no2)cc1 (configuration not stated) do in these assays?
Pf Dd2 growth: 55%

What do the screens show for `COc1ccccc1CN1CCc2nc(C(=O)Nc3cccc(C(F)(F)F)c3)oc2CC1`?
Pf Dd2 growth: -7%

What do the screens show for `Cc1ccsc1CN1CCc2n[nH]c(=O)n2CC1`?
Pf Dd2 growth: inactive

Results for COc1ccc(CNC(=O)Cn2c(=O)oc3cc(S(=O)(=O)N4CCC(C)CC4)ccc32)cc1 ?
Pf Dd2 growth: -29%

How did Cc1nc2ncccn2c1C(=O)N1CCC2(CCCN(C)C2=O)C1 (configuration not stated) do in these assays?
Pf Dd2 growth: -4%

What do the screens show for `CCOc1ccc(C(=O)NCc2nc3cccnc3n2Cc2ccc(F)cc2)cc1OCC`?
Pf Dd2 growth: inactive

How did COc1ccc(OC)c(NC(=O)CSc2c3c(nc4cc(Cl)ccc24)CCCC3)c1 do in these assays?
Pf Dd2 growth: 8.9µM*

Results for CN1C(=O)C(CC(=O)NC2CC2)=C2CCCCC21 (configuration not stated) ?
Pf Dd2 growth: -12%

What do the screens show for `CN1CC2(C1)C(=O)N(Cc1cccc(Cl)c1)C(=O)[C@@H]1C[C@@H](O)CN12`?
Pf Dd2 growth: inactive

How did Cc1ccc(Cn2c(CN3CCC(C(=O)NCC(C)c4ccccc4)CC3)cc3ccccc32)cc1 (configuration not stated) do in these assays?
Pf Dd2 growth: inactive

How did O=C(O)COc1ccc(-c2nccc3c2C(=O)N(Cc2cccc(C(F)(F)F)c2)CC(COc2cccnc2)O3)cc1 (configuration not stated) do in these assays?
Pf Dd2 growth: inactive

What do the screens show for `COc1cc(C(=O)NCC(c2cccnc2)N2CCc3ccccc3C2)cc(OC)c1OC` (configuration not stated)?
Pf Dd2 growth: -26%

What do the screens show for `Cc1cc(C(=O)N2Cc3nnc(C)n3C(C)C2)c(-c2ccccc2)o1` (configuration not stated)?
Pf Dd2 growth: -2%

How did CCCCCCNC(=O)Cc1csc2nc(C)c(-c3cc(C)n(-c4cccc(C)c4)n3)c(=O)n12 do in these assays?
Pf Dd2 growth: 2µM*

What do the screens show for `Cc1nc2c(C(=O)NCCc3ccc(Cl)cc3)c[nH]n2c(=O)c1Cc1ccccc1F`?
Pf Dd2 growth: 30%

What do the screens show for `CCc1nc2c(NC(=O)NCc3ccc(OC)cc3)cccn2n1`?
Pf Dd2 growth: inactive

Results for Cc1cc(C)c(Cn2c3ccccc3c3cnn(CC(=O)NCc4ccccn4)c(=O)c32)c(C)c1 ?
Pf Dd2 growth: 10µM*

Results for CCOC(=O)C1CCN(C(=O)c2cn3ccnc(-c4ccc(OC)cc4)c3n2)CC1 ?
Pf Dd2 growth: inactive

What do the screens show for `COc1ccc2c(Sc3ccccc3)c(C(=O)NCCCN3CCCCC3)[nH]c2c1`?
Pf Dd2 growth: 11µM*

Results for CN1CCC2(C1)CN(CC1CCOCC1)c1ccc(C(=O)NCCOc3ccccc3)cc12 (configuration not stated) ?
Pf Dd2 growth: inactive

How did Cc1nonc1CN(C)C(=O)CC(c1ccccc1)c1cccc(Cl)c1 (configuration not stated) do in these assays?
Pf Dd2 growth: -21%

Results for COc1cccc(C2Cn3nnc(-c4nc(-c5ccc(C(F)(F)F)cc5)no4)c3CO2)c1 (configuration not stated) ?
Pf Dd2 growth: -13%

How did CC(C)NC(=O)NCc1nnc2n1C(C(=O)N1CCN(c3ncccn3)CC1)CC2 (configuration not stated) do in these assays?
Pf Dd2 growth: 13%

What do the screens show for `O=[S+]1([O-])NCC2(CCCN(Cc3ccc(Cl)cc3)C2)Oc2ncccc21` (configuration not stated)?
Pf Dd2 growth: -29%

What do the screens show for `Cc1cccc(CSc2nc3cccnc3n2Cc2ccc(C(=O)NCc3cccs3)cc2)c1`?
Pf Dd2 growth: inactive

How did Cc1nn(-c2ccccc2)c(Oc2ccc(F)cc2F)c1CCC(=O)NC1CC1 do in these assays?
Pf Dd2 growth: -23%

Results for O=C(Nc1ccc2nnc(-c3ccc(C(=O)N4CCSCC4)cc3)n2c1)C1CCC1 ?
Pf Dd2 growth: 2.2µM*

Results for COCC1(CNC(=O)c2ccc(OC)cc2)C[C@@H](O)[C@@H](O)C1 (some centres not stated) ?
Pf Dd2 growth: 9%[44.1 µM]

How did CC(C)n1nc(OC(C)(C)C(=O)NC2CCOCC2)c2cc(CN3CCOCC3)ccc21 do in these assays?
Pf Dd2 growth: -3%

Results for COc1ccc(-c2cc(C(=O)Oc3ccccc3)c3cc(C)ccc3n2)cc1 ?
Pf Dd2 growth: 4.5µM*

Results for O=C1CCCCN1CC(=O)N1CCCC(c2ccccc2)(c2ccccc2)C1 ?
Pf Dd2 growth: inactive

How did CC(C)NC(=O)c1ccc(-n2c(-c3ccccc3)cc3c2CCCC3)cc1 do in these assays?
Pf Dd2 growth: inactive

How did O=C1CC(c2ccccc2)N(C(=O)CNC(=O)c2n[nH]c3ccccc23)CCCCCCN1 (configuration not stated) do in these assays?
Pf Dd2 growth: 10µM*

What do the screens show for `O=C(c1nc(-c2ccc(F)cc2)c2cnccn12)N1CCCC1`?
Pf Dd2 growth: 6.3µM*

What do the screens show for `CC(=O)c1ccc(N2CCN(C(=O)c3cc4n(n3)CC(c3ccc(Cl)cc3)OC4)CC2)cc1` (configuration not stated)?
Pf Dd2 growth: inactive

What do the screens show for `O=c1[nH]nc2n1CCNCC2`?
Pf Dd2 growth: 20%

How did Cc1cccc(-c2nc(CN3C(=O)CN=C(c4ccccc4)c4ccccc43)c(C)o2)c1 do in these assays?
Pf Dd2 growth: -22%

How did N#Cc1cccnc1N1CCN(Cc2cn(-c3ccccc3)nn2)CC1 do in these assays?
Pf Dd2 growth: -1%

What do the screens show for `CCc1c(C)c(C#N)c2nc3ccccc3n2c1Nc1cccc(C(F)(F)F)c1`?
Pf Dd2 growth: 2.2µM*

Results for Cc1ccsc1C(=O)NCCC1CCN(C(=O)Nc2ccccc2)CC1 ?
Pf Dd2 growth: -18%

How did CN1CCN(C(CNC(=O)C(=O)Nc2cccc(Cl)c2)c2ccc3c(c2)OCO3)CC1 (configuration not stated) do in these assays?
Pf Dd2 growth: 7.1µM*

What do the screens show for `O=C1CC2(CCN(Cc3cccc4ccccc34)CC2)Oc2ccccc2N1`?
Pf Dd2 growth: -12%
